The values that follow come from PubChem BioAssay.

Experiment [1] in a line: compounds binding Alexa647 anti-His antibody – biochemical, small-molecule microarray, 635 nm fluorescence, artefact control for SMM control protein annotation, primary screen (AID 1128).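 Note: score merges feature fluorescence with signal-to-noise for each printed compound spot.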 To be noted: higher = more signal.
Experiment [2] concerns Human papillomavirus type 1a E7 protein (residues 1-88). In words: HPV1a E7 small-molecule binders, primary screen, biochemical, small-molecule microarray, residues 1-88, 635 nm (AID 1129). To be noted: small-molecule microarray binding, fluorescence 635 nm; higher = more signal.
Experiment [3] concerns the target Focal adhesion kinase 1 (Homo sapiens) (UniProt Q05397). Description: PTK2 protein binding on printed compound slides – biochemical, small-molecule microarray, 635/667 nm fluorescence, BSA, DTT, primary screen (AID 1130).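 Note: composite of spot emission at 667 nm and signal to noise over triplicate slides.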 To be noted: 635 nm fluorescence, higher = more signal.
Experiment [4] concerns Fibrinogen (Alexa647-labelled). In words: Alexa647-fibrinogen binding to printed small molecules – biochemical, small-molecule microarray, 635/667 nm fluorescence, artefact control for SMM control-protein annotation, profiling panel (AID 1131).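 Note: z-score merges 667 nm fluorescence with per-spot signal-to-noise over triplicate slides.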 The settings on record: fibrinogen-A647 binding fluorescence, higher = more signal.
Experiment [5] has as its target Follistatin (Homo sapiens) (UniProt P19883). In words: FST protein binding to printed compounds – biochemical, small-molecule microarray, 635/667 nm fluorescence, primary screen (AID 1132). The settings on record: 635 nm fluorescence, higher = more signal.
Experiment [6] has as its target Fibroblast growth factor 2 (Homo sapiens) (UniProt P09038). Description: basic fibroblast growth factor binding to printed compounds – biochemical, small-molecule microarray, 635/667 nm fluorescence, primary screen (AID 1133). The settings on record: FGF2, fluorescence 635/667, higher = more signal.
Experiment [7] is described as follows: JC-1 mitochondrial potential readout, lung cancer cells – cell-based, A549, JC-1 fluorescence, basal, 24 h, 100 nL, profiling panel (AID 1138).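 Note: A549 lung adenocarcinoma cells under basal conditions with no added stimulus; test concentration not given here.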 The settings on record: higher = more signal.
A further experiment concerns Lefty1. Description: Lefty1 protein binding to printed compounds – biochemical, small-molecule microarray, 635/667 nm fluorescence, primary screen (AID 1139). To be noted: fluorescence 635/667, higher = more signal.
The test system of experiment [8] is wheat germ agglutinin (Triticum aestivum), Alexa647-labelled. Description: Alexa647-WGA lectin binding to printed small molecules – biochemical, small-molecule microarray, 635/667 nm fluorescence, artefact control for SMM control-protein annotation, profiling panel (AID 1140).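 Note: score merges 667 nm feature emission with signal to noise over triplicate slides.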 To be noted: WGA-A647 binding, 635 nm fluorescence, higher = more signal.
Experiment [9] addresses Luciferin 4-monooxygenase (Photinus pyralis) (UniProt P08659). In words: inhibition of purified Photinus pyralis luciferase – biochemical, luminescence, purified enzyme, 2006 set, primary screen (AID 1141).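 Note: cell-free assay with purified firefly luciferase at 100 ng per well in PBS; test concentration not given here.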 To be noted: purified firefly luciferase, SteadyGlo luminescence, 30 min; higher = more signal, called active from +8 up or from −8 down.
Experiment [10] deals with Wnt5a (protein binding on small-molecule microarray). In words: small molecules binding Wnt5a protein – biophysical, small-molecule microarray, 635/667 nm fluorescence, primary screen (AID 1142).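 Note: fluorescence read at 667 nm with signal to noise per printed feature.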 To be noted: 635 nm fluorescence, higher = more signal.
Experiment [11] is described as follows: ATP-based viability of Huh7 replicon cells – cell-based, CellTiter-Glo luminescence, basal, 48 h, cytotoxicity control for HCV replication inhibitor project, primary screen (AID 1143).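 Note: Huh7 hepatoma cells carrying a hepatitis C replication reporter with no stimulus; test concentration not given here.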 To be noted: higher = more signal, called active from +8 up or from −8 down.
The nature of experiment [12]: Pseudomonas biofilm growth suppression – PAO1 strain, BacTiter-Glo luminescence, LB-PBS, primary screen (AID 1144). The settings on record: P. aeruginosa PAO1 biofilm, 12 h, higher = more signal.
A short description of experiment [13]: basal CRE-LacZ reporter activity in PC12 – cell-based, unstimulated, primary screen (AID 1145). To be noted: no forskolin, luminescence, 4.5 h, higher = more signal, called active from +8 up or from −8 down.
Experiment [14] in a line: forskolin-driven CRE-LacZ activity in PC12 – cell-based, CRE-LacZ reporter, forskolin-stimulated, primary screen (AID 1146).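 Note: PC12 cells with 6xCRE LacZ reporter stimulated by forskolin 10 µM; beta-galactosidase reporter signal reflecting CREB driven transcription.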 To be noted: luminescence, 4.5 h, higher = more signal, called active from +8 up or from −8 down.
In experiment [15] the target is Streptavidin (Streptomyces avidinii) (UniProt P22629). In words: compounds binding control protein streptavidin – biophysical, small-molecule microarray, 635/667 nm fluorescence, artefact control for SMM compound annotation, primary screen (AID 1147).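 Note: signal reflects streptavidin binding to arrayed compounds as a control protein.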 To be noted: higher = more signal.
Chain of Streptavidin (Streptomyces avidinii) (P22629 whole entry, looked up): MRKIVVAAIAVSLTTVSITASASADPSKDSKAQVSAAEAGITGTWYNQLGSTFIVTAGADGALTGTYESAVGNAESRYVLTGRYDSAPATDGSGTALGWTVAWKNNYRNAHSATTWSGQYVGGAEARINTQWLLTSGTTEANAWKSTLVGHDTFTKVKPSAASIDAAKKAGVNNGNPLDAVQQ
Experiment [16] can be described thus: probe aInhba binding on compound microarray – biochemical, small-molecule microarray, 635/667 nm fluorescence, primary screen (AID 1148).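 Note: score merges 667nm spot fluorescence with signal-to-noise for antibody binding to printed compounds.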 The settings on record: higher = more signal.
Experiment [17] has as its target Torsin-1A (Homo sapiens) (UniProt O14656). Description: TOR1A wild-type binding on microarray – cell lysate, small-molecule microarray, lysate, 635/667 nm, primary screen (AID 1149). To be noted: COS7 hTOR1A-WT lysate, 635 nm fluorescence, higher = more signal.
The target is the same in experiment [18]. Description: torsin A mutant lysate binding on microarrays – cell lysate, small-molecule microarray, COS7 lysate, 635/667 nm fluorescence, primary screen (AID 1150).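 Note: score pools 667 nm emission and signal to noise measuring lysate protein binding.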 The settings on record: COS7 hTOR1A mutant lysate, 635 nm fluorescence, higher = more signal.
In experiment [19] the test system is Sonic hedgehog protein (Shh). In words: Sonic hedgehog microarray binding compounds – biochemical, small-molecule microarray, 635/667 nm fluorescence, primary screen (AID 1151).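 Note: Shh protein binding to compounds spotted on small-molecule microarray slides; score combines spot fluorescence intensity with signal-to-noise across triplicate slides.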 To be noted: 635 nm fluorescence, higher = more signal.

The source made the active and inactive calls. Unless noted, the rule behind the calls is not given here.

Chain of Focal adhesion kinase 1 (Homo sapiens) (Q05397 whole entry, looked up): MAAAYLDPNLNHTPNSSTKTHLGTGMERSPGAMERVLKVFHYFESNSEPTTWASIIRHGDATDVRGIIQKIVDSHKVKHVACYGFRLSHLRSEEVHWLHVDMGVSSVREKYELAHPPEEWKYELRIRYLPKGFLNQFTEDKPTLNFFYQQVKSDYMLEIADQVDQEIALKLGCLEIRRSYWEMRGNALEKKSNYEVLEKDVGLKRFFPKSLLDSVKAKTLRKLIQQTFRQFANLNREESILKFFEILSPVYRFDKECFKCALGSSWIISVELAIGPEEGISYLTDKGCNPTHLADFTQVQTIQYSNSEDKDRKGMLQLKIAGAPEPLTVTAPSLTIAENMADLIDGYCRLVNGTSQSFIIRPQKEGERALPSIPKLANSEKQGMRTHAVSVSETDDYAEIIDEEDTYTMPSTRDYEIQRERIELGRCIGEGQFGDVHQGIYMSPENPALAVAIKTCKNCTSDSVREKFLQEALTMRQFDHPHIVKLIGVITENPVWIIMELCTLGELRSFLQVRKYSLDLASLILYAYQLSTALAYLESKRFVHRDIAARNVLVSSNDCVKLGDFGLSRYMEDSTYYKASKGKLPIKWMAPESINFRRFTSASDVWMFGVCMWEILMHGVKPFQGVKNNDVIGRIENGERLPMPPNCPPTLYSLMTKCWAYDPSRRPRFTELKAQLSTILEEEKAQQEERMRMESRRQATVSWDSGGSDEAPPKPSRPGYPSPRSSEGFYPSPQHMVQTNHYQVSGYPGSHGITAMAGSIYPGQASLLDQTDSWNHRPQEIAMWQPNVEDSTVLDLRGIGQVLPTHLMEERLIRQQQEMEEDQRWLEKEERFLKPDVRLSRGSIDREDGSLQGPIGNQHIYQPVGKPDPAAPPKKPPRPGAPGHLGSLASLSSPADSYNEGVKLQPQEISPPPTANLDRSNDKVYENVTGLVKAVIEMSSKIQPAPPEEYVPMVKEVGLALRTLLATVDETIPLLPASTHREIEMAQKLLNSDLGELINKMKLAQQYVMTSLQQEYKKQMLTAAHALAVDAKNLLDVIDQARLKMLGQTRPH
Chain of Torsin-1A (Homo sapiens) (O14656 whole entry, looked up): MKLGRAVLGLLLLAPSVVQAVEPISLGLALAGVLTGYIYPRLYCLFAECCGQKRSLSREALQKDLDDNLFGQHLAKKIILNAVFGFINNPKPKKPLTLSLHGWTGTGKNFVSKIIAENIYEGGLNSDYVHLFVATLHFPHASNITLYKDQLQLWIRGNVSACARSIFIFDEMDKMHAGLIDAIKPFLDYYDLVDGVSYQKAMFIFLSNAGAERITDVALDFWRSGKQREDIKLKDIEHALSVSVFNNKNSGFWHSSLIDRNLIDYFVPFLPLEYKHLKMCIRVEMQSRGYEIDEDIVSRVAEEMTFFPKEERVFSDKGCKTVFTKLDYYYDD
Chain of Luciferin 4-monooxygenase (Photinus pyralis) (P08659 whole entry, looked up): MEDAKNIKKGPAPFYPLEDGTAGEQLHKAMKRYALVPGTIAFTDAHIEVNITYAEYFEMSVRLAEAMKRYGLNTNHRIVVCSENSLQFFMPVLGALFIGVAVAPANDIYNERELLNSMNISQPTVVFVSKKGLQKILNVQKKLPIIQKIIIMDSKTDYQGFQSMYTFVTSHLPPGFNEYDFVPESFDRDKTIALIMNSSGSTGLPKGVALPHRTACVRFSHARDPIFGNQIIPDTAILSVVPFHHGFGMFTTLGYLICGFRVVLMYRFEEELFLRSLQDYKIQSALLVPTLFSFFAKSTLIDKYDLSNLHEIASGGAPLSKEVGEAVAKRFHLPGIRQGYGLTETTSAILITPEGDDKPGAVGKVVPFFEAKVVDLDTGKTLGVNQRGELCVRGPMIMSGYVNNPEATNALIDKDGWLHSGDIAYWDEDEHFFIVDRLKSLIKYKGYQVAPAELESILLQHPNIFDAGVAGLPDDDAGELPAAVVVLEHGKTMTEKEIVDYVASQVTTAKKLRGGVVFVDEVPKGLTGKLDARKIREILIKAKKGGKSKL
Chain of Follistatin (Homo sapiens) (P19883 whole entry, looked up): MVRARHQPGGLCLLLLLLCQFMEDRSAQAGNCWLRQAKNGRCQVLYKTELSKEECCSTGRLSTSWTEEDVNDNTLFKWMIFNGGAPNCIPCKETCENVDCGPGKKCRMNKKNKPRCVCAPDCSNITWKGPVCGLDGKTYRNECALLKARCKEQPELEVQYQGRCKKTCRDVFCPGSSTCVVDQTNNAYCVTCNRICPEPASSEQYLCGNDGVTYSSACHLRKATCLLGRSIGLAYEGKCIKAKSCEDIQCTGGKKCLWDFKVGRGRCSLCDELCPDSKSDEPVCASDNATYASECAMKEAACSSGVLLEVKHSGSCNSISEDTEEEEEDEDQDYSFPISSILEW
Chain of Fibroblast growth factor 2 (Homo sapiens) (P09038 whole entry, looked up): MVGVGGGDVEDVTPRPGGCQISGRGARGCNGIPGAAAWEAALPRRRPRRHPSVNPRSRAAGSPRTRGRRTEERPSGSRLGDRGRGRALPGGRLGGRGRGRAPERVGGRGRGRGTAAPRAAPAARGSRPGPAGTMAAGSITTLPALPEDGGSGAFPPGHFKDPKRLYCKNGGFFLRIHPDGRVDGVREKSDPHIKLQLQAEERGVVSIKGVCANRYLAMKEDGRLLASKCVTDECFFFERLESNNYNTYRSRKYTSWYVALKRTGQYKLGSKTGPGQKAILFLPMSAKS

Regarding `COc1ccc(O[C@H]2C=C[C@@H](c3ccccc3)O[C@@H]2COC(=O)CCC(C)=NO[C@H](C)c2cn([C@@H]3COC[C@H]3O)nn2)cc1`, the composite z-score in [1] worked out at 1; in [2], 0.225; in experiment [3], 0.149; in [4], 0.517; in experiment [5], 0.368; in experiment [6] it was 0.459. Moreover, the composite z-score in the experiment on Lefty1 is 0.701; in [8], -0.151; in [10] it was 0.276; in experiment [15] it was 2.18; in experiment [16], -0.103; in the experiment with Torsin-1A (Homo sapiens) [17], 0.249. The composite z-score was determined as 0.419 in the experiment with Torsin-1A (Homo sapiens) [18] and 0.754 in [19]. Moreover, the z-score in experiment [7] is -1.56; in experiment [9], 0.884 (inactive); in experiment [11], -3.36 (inactive); in experiment [12], -1.39 (inactive); in [13], 5.66 (inactive); in experiment [14], 0.867 (inactive).

As for `COCCOC(=O)N1C(=O)[C@@]2(c3cc(C#CCNC(N)=O)ccc31)[C@H](c1ccc(O)cc1)N1[C@H](c3ccccc3)[C@H](c3ccccc3)OC(=O)[C@H]1[C@@H]2C(=O)N1CCCCCCC1`, the composite z-score in experiment [1] is 0.127; in experiment [2], 0.857; in [3] it was 0.14; in experiment [4] it was 0.606; in experiment [5], 1.3; in experiment [6], 1.5. Further, the composite z-score is 1.05 in the experiment on Lefty1; 0.566 in [8]; 0.272 in experiment [10]; 0.445 in experiment [15]; -0.186 in [16]; 0.4 with Torsin-1A (Homo sapiens) [17]. The composite z-score with Torsin-1A (Homo sapiens) [18] was 0.527; in [19], 1.65. Further, the z-score in experiment [7] is -1.18; in experiment [9], 0.629 (inactive); in experiment [11] it was -0.446 (inactive); in [12] it was -0.945 (inactive); in [13], -1.57 (inactive); in experiment [14], 0.357 (inactive).

As to `COC(=O)[C@H](C)NC(=O)CCC1CC(OC(=O)NCCc2ccc(F)cc2)CC2(CCCC(COC(=O)NCC(c3ccccc3)c3ccccc3)O2)O1` (stereo not given in full), the composite z-score in experiment [1] is 0.862; in experiment [2], 1.18; in [3] it was 0.548; in experiment [4], 0.834; in [5], 0.342; in experiment [6] it was 0.0725. In addition, the composite z-score is 0.483 in the experiment with Lefty1; 0.958 in experiment [8]; -0.073 in [10]; 0.688 in [15]; -0.0044 in experiment [16]; -0.311 with Torsin-1A (Homo sapiens) [17]. Further, the composite z-score with Torsin-1A (Homo sapiens) [18] is 0.387; in experiment [19], 0.282. Also, the z-score in [7] is 0.549; in [9], 0.467 (inactive); in experiment [11], -0.169 (inactive); in experiment [12], -0.0102 (inactive); in experiment [13], 1.27 (inactive); in experiment [14], -0.187 (inactive).

Regarding `COCCCNC(=O)[C@]1(Cc2ccccc2)N=C(c2ccc(OCCCO)cc2)O[C@@H]1c1ccccc1`, the composite z-score was found to be 1.26 in experiment [1]; 1.23 in experiment [2]; 1.03 in [3]; 0.99 in experiment [4]; 0.355 in experiment [5]; 0.827 in [6]. Moreover, the composite z-score in the experiment with Lefty1 was -0.334; in experiment [8] it was 1.09; in experiment [10], 0.424; in [15], 0.661; in experiment [16], 0.142; with Torsin-1A (Homo sapiens) [17], 0.445. Also, the results for the composite z-score (with Torsin-1A (Homo sapiens) [18]; in [19]) were 0.992 and -0.521, respectively. The z-score in [7] was 0.549; in experiment [9] it was -0.515 (inactive); in experiment [11] it was -2.94 (inactive); in [12], -0.0581 (inactive); in experiment [13] it was 0.423 (inactive); in experiment [14], -1.36 (inactive).

In the case of `CC(C)[C@@H](OCc1ccccc1)[C@H](C)C=NO[C@H](C)c1cn([C@H](CO)Cc2ccccc2)nn1`, the composite z-score in experiment [1] was 0.424; in experiment [2] it was 0.222; in experiment [3], -0.238; in [4], 0.286; in experiment [5] it was 0.171; in [6] it was 0.446. The composite z-score is 0.913 with Lefty1; 0.106 in [8]; 0.231 in experiment [10]; 0.808 in experiment [15]; -0.126 in experiment [16]; 0.353 in the experiment with Torsin-1A (Homo sapiens) [17]. The figures for the composite z-score (in the experiment with Torsin-1A (Homo sapiens) [18]; in [19]) were 1.15 and 0.29, respectively. Moreover, the z-score was 0.506 in experiment [7]; -1.62 (inactive) in experiment [9]; -1.28 (inactive) in experiment [11]; 0.403 (inactive) in experiment [12]; 0.987 (inactive) in experiment [13]; -0.437 (inactive) in [14].
